# Laboratory results reported in ChEMBL document CHEMBL1961873, “Compounds: GSK PKIS; Assays: Nanosyn kinase panel” (2012).
# Molecular target: Dual specificity mitogen-activated protein kinase kinase 1 (Homo sapiens) (UniProt Q02750)
# Details: at 0.1 µM
# 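Also: reported value is a mean percent inhibition.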
# Chain of Dual specificity mitogen-activated protein kinase kinase 1 (Homo sapiens) (Q02750 whole entry): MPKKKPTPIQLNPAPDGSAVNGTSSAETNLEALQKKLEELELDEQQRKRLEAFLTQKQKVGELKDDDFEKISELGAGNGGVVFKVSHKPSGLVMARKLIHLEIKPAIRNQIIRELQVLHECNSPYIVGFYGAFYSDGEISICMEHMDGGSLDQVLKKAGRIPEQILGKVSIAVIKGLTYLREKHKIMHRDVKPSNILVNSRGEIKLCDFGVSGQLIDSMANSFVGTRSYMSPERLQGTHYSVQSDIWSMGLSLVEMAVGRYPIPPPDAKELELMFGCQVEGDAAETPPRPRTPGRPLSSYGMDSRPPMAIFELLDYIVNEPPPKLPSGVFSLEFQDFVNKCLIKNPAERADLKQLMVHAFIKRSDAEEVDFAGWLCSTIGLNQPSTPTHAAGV
row,Compound,inhibition [%]
1,Nc1nccc(-c2c(-c3ccc(F)cc3)nn3cc(C(F)(F)F)ccc23)n1,1.8
2,CN1CCN(C(=O)c2ccc(NC(=O)Nc3ccc(N(C)c4ccnc(Nc5ccc(CS(C)(=O)=O)cc5)n4)cc3)cc2)CC1,1.05
3,CCn1c(-c2nonc2N)nc2c(C#CC(C)(C)O)nc(OCCNC)cc21,3.55
4,COc1ccc(-c2nn3ncccc3c2-c2ccnc(Nc3cccc(C(F)(F)F)c3)n2)cc1,1.9
5,Cc1ccc(C(=O)NC2CC2)cc1-c1ccc2[nH]ncc2c1,-3.43
6,Cc1ccc2c(c1)/C(=N/Nc1ccc(S(N)(=O)=O)cc1)C(=O)N2,0.13
7,FC(F)(F)c1ccc(-c2nn3ncccc3c2-c2ccnc(Nc3ccc4c(c3)OCCO4)n2)cc1,1.64
8,NS(=O)(=O)c1ccc(Nc2cc(-c3cccc(O)c3)n[nH]2)cc1,7.97
9,Cc1cc(O)cc(C)c1/C=C/c1cncc(C(=O)N(C)C)c1,2.74
10,COc1cc(Nc2nccc(-c3cnn4ncccc34)n2)cc(OC)c1,3.92
11,COc1cccc(-n2ncc3c(N/N=C/c4ccc(C)cc4)ncnc32)c1,4.05
12,[O-][S+]1CCN(Cc2ccc(-c3ccc4ncnc(Nc5ccc(OCc6ccccc6)c(Cl)c5)c4c3)o2)CC1,2.1
13,COc1ccc2ncnc(Nc3ccc(OCc4ccccc4)cc3)c2c1,3.95
14,CN(C)C(=O)O[C@H]1CN[C@H](C#Cc2cc3ncnc(Nc4ccc(OCc5cccc(F)c5)c(Cl)c4)c3s2)C1,1.29
15,NS(=O)(=O)c1ccc(NC=C2C(=O)Nc3ccc4ncsc4c32)cc1,17.5
16,CS(=O)(=O)CCNCc1nc(-c2ccc3ncnc(Nc4ccc(OCc5cccc(C(F)(F)F)c5)cc4)c3c2)cs1,1.13
17,CCS(=O)(=O)c1ccc(OC)c(Nc2nccc(N(C)c3ccc4c(C)n[nH]c4c3)n2)c1,4.63

row,Compound,inhibition [%]
1,Nc1nccc(-c2c(-c3ccc(F)cc3)ncn2CCCN2CCOCC2)n1,5.23
2,COC(=O)c1ccc2c(c1)C(=Cc1cc(Br)c(O)c(Br)c1)C(=O)N2,3.31
3,COc1cc2ncnc(Nc3ccc4c(cnn4Cc4ccccc4)c3)c2cc1OC,3.32
4,O=S(=O)(CCOCc1ccc(-c2ccc3ncnc(Nc4ccc(OCc5cccc(F)c5)c(Cl)c4)c3c2)o1)c1ccccc1,2.11
5,NC(=O)c1sc(-n2cnc3ccccc32)cc1OCc1ccccc1Br,3.81
6,NS(=O)(=O)c1cccc(-c2cc3ccncc3cc2OCc2ccccc2)c1,5.91
7,Cc1cc(Cl)cc2c1NC(=O)C2=NNc1ccc(S(N)(=O)=O)cc1,3.39
8,Oc1cccc(-c2nc(-c3ccccc3)[nH]c2-c2ccncc2)c1,5.08
9,COC(=O)Nc1nc2cc(Oc3ccc(NC(=O)Nc4cccc(Br)c4)cc3)ccc2[nH]1,5.03
10,Nc1nccc(C#Cc2cncnc2Nc2ccc(OCc3cccc(F)c3)c(Cl)c2)n1,2.67
11,O=C1Nc2ccc(-c3cccnc3)cc2C1=Cc1cc(Br)c(O)c(Br)c1,4.59
12,Nc1ccc(C#Cc2cncnc2Nc2ccc(OCc3cccc(F)c3)c(Cl)c2)cc1,2.6
13,NS(=O)(=O)c1cccc(Nc2cc(-c3ccc(F)cc3)n[nH]2)c1,5.05
14,CCS(=O)(=O)c1ccc(OC)c(Nc2ncc(-c3cccc(OC)c3)o2)c1,2.58
15,CCn1c(-c2nonc2N)nc2ccc(F)cc21,9.94
16,O=C1Nc2ccccc2/C1=C/Nc1ccc2[nH]c(=O)[nH]c2c1,8.19
17,CS(=O)(=O)Nc1cccc(-c2ccc3c(NC(=O)C4CC4)n[nH]c3c2)c1,0.37
